# Measurements taken from PubChem BioAssay.
# A number with no mark means an inactive call. The source made the active and inactive calls.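 How the source made its calls, unless noted: active means growth inhibition above 50% at the single 2 µM test dose, taken to imply half-maximal potency below 2 µM; inactive means the rest.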
# Assay: antimalarial activity against Dd2 strain (AID 2302);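 further: 0% = DMSO untreated growth and 100% = chloroquine plus artemisinin killed control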
# Conditions: P. falciparum Dd2 in RBCs, LDH growth readout, 72 h; at 2 µM; active compounds read high
row,Structure (SMILES),growth inhibition
1,Cc1ccccc1N1CCN(c2ccc(C(=O)NC(C)C)cn2)CC1,91% (active)
2,COc1ccc2nccc([C@@H](O)CN3CCC(NC(=O)c4ccc(C5(C(F)(F)F)N=N5)cc4)CC3)c2c1,41%
3,Cc1ccccc1C1CCN(C2CCC(NC(=O)/C=C/c3ccc(Cl)cc3)CC2)CC1 (stereo not given),25%
4,Cc1cccc2[nH]c(-c3ccc(-c4ccc(CN5CCCC(O)C5)cc4)s3)nc12 (stereo not given),29%
5,COc1cc(NC(=O)/C=C/c2cc(F)cc(F)c2F)cc(OCCN2CCC3(CC2)OCCO3)c1,26%
6,Cc1ccccc1Cc1cccc(/N=C(\N)Nc2ccc(Cl)cc2)n1,56% (active)
7,CCCCCC(C)NC[C@@H](O)[C@H](Cc1ccccc1)NC(=O)c1cc(NCC)cc(N2CCCCS2(=O)=O)c1 (stereo not given in full),79% (active)
8,O=[N+]([O-])c1ccc(C=NNc2nc(Nc3ccccc3)nc(Nc3ccccc3)n2)o1,61% (active)
9,CCNc1cc(C(=O)N[C@@H](Cc2cccc(Cl)c2)[C@H](O)CNC(C)CCCC(C)C)cc(N2CCCCS2(=O)=O)c1 (stereo not given in full),78% (active)
10,CN(C)Cc1ccc(-c2ccc3ccnc(N)c3c2)cc1,100% (active)
11,O=C(Nc1ccc(N2CCNCC2)cc1)c1ccn2ncc(-c3cccc(Cl)c3)c2n1,53% (active)
12,COc1ccc(-c2ccc(NC(=O)c3cccc(Cl)c3)cc2)cc1CN1CCCN(C)CC1,50% (active)
13,CCC(C)c1ccc(-n2c(Nc3ccccc3)nc3cc(S(N)(=O)=O)ccc32)cc1 (stereo not given),28%
14,Cc1c(C(=O)Nc2cc(Sc3ccc(F)cc3)cc([N+](=O)[O-])c2)sc2ncn(Cc3cccc(F)c3)c(=O)c12,53% (active)
15,COc1ccc(N2CCN(CCCCNC(=O)c3ccc(NC(=O)c4ccc(Cl)cc4)cc3)CC2)c(C)c1,51% (active)
16,Nc1cc2c(C3CCN(CC4CCN(C(=O)/C=C/c5ccc(Cl)c(Cl)c5)CC4)CC3)c[nH]c2cn1,94% (active)
17,O=C(Nc1ccc(-c2ccc(-c3nc4ccc(C(F)(F)F)cc4[nH]3)s2)cc1)c1ccoc1,54% (active)
18,Cc1cccc(CN2CCC(CNC(=O)c3cc4c(-c5ccccc5F)nn(C)c4s3)CC2)c1,15%
19,CCc1c(CCNC/C=C/C=C/CNCCc2ccc(OC)c(OC)c2CC)ccc(OC)c1OC,99% (active)
20,CC(C)C(C(=O)n1cc2c(ccc3nc(N)nc(N)c32)n1)C(C)C,49%

row,Structure (SMILES),growth inhibition
1,Cc1cccc(Nc2nc3nonc3nc2Nc2cccc(Cl)c2Cl)c1C,95% (active)
2,COc1cccc(CCc2ccc(O)c3c2C[C@H]2C[C@H]4[C@H](N(C)C)C(=O)C(C(N)=O)=C(O)[C@@]4(O)C(=O)C2=C3O)c1,67% (active)
3,CCOC(=O)c1ccc(NC(=O)N(Cc2ccc(-c3ccc(CN4CCNCC4)cc3)cc2)Cc2cccnc2)cc1,34%
4,COc1cc(NC(=O)/C=C/c2cc(F)cc(F)c2F)cc(OCCN2CCCCC2)c1,80% (active)
5,CC(C)Cn1c(N)cc(=O)n(C)c1=O,0%
6,COc1ccc(-c2nc(NC(=O)Cc3ccc4c(c3)OCCO4)sc2C)cc1,99% (active)
7,COc1ccc(-c2nc3c(NCc4ccccc4)nccc3[nH]2)c(OC)c1,21%
8,Cc1cccc(CN2CCC(C(=O)Nc3ccc(-c4nc5ccccc5[nH]4)cc3)CC2)n1,3%
9,Cc1ccc(C2CCN(CCCCNC(=O)c3ccc(NC(=O)c4ccc(Cl)cc4)cc3)CC2)c(OCC(F)(F)F)c1,84% (active)
10,CN(C)CC1CCCN1Cc1ccccc1-c1cnn(C)c(=O)c1Oc1ccccc1F (stereo not given),27%
11,CC(C)(C)OC(=O)NCC(=O)N(Cc1ccccc1)Cc1ccccc1,93% (active)
12,COc1cc(C(=O)N2CCOC(CCN3CCC[C@H]3C(=O)Nc3ccccc3)(c3ccc(Cl)c(Cl)c3)C2)cc(OC)c1OC (stereo not given in full),88% (active)
13,O=C(/C=C/c1ccc(Cl)c(Cl)c1)NCCCCCCN1CCCN(C(=O)Nc2ccc(F)c(Cl)c2)CC1,1%
14,Cc1nc(NCc2ccccc2)cc(NCC(O)c2ccc(O)cc2)n1 (stereo not given),10%
15,Cc1nc(-c2ccc(-c3ccc(NC(=O)Nc4ccc(I)c(OCCN(C)C)c4)cc3)c(C)c2)no1,92% (active)
16,Nc1nc(N)c2c(ccc3c2ccn3CCCC2CCCNC2)n1 (stereo not given),55% (active)
17,CCc1cn2c3c(cc(C(=O)N[C@@H](Cc4ccccc4)[C@H](O)CNC4CCOCC4)cc13)N(C)S(=O)(=O)C2,98% (active)
18,CNC(=O)/C=C/c1cc(NC(=O)Nc2cc(C)nc3c(F)cccc23)ccc1OC,70% (active)
19,CC(C)Cn1cc(C2CCN(CCN3CCC(CNC(=O)c4ccc(NC(=O)c5cc(Cl)cc(Cl)c5)cc4)CC3)CC2)c2ccccc21,96% (active)
20,O=C(NCCCNc1ccnc2cc(Cl)ccc12)c1ccccc1F,97% (active)

# Assay: HepG2 cytotoxicity, primary screen, cytotoxicity control for P. falciparum antimalarial project, cell-based, ATP luminescence (AID 2303;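 active means inhibition above 50%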;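 further: 0% = DMSO wells and 100% = digitonin-killed cells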)
# Conditions: HepG2 viability, 24-48 h, at 10 µM, active compounds read high
row,Structure (SMILES),inhibition
1,Cc1ccccc1N1CCN(c2ccc(C(=O)NC(C)C)cn2)CC1,13%
2,COc1ccc2nccc([C@@H](O)CN3CCC(NC(=O)c4ccc(C5(C(F)(F)F)N=N5)cc4)CC3)c2c1,8%
3,Cc1ccccc1C1CCN(C2CCC(NC(=O)/C=C/c3ccc(Cl)cc3)CC2)CC1 (stereo not given),78% (active)
4,Cc1cccc2[nH]c(-c3ccc(-c4ccc(CN5CCCC(O)C5)cc4)s3)nc12 (stereo not given),38%
5,COc1cc(NC(=O)/C=C/c2cc(F)cc(F)c2F)cc(OCCN2CCC3(CC2)OCCO3)c1,17%
6,Cc1ccccc1Cc1cccc(/N=C(\N)Nc2ccc(Cl)cc2)n1,48%
7,CCCCCC(C)NC[C@@H](O)[C@H](Cc1ccccc1)NC(=O)c1cc(NCC)cc(N2CCCCS2(=O)=O)c1 (stereo not given in full),3%
8,O=[N+]([O-])c1ccc(C=NNc2nc(Nc3ccccc3)nc(Nc3ccccc3)n2)o1,5%
9,CCNc1cc(C(=O)N[C@@H](Cc2cccc(Cl)c2)[C@H](O)CNC(C)CCCC(C)C)cc(N2CCCCS2(=O)=O)c1 (stereo not given in full),7%
10,CN(C)Cc1ccc(-c2ccc3ccnc(N)c3c2)cc1,20%
11,O=C(Nc1ccc(N2CCNCC2)cc1)c1ccn2ncc(-c3cccc(Cl)c3)c2n1,79% (active)
12,COc1ccc(-c2ccc(NC(=O)c3cccc(Cl)c3)cc2)cc1CN1CCCN(C)CC1,48%
13,CCC(C)c1ccc(-n2c(Nc3ccccc3)nc3cc(S(N)(=O)=O)ccc32)cc1 (stereo not given),0%
14,Cc1c(C(=O)Nc2cc(Sc3ccc(F)cc3)cc([N+](=O)[O-])c2)sc2ncn(Cc3cccc(F)c3)c(=O)c12,-1%
15,COc1ccc(N2CCN(CCCCNC(=O)c3ccc(NC(=O)c4ccc(Cl)cc4)cc3)CC2)c(C)c1,42%
16,Nc1cc2c(C3CCN(CC4CCN(C(=O)/C=C/c5ccc(Cl)c(Cl)c5)CC4)CC3)c[nH]c2cn1,0%
17,O=C(Nc1ccc(-c2ccc(-c3nc4ccc(C(F)(F)F)cc4[nH]3)s2)cc1)c1ccoc1,9%
18,Cc1cccc(CN2CCC(CNC(=O)c3cc4c(-c5ccccc5F)nn(C)c4s3)CC2)c1,18%
19,CCc1c(CCNC/C=C/C=C/CNCCc2ccc(OC)c(OC)c2CC)ccc(OC)c1OC,75% (active)
20,CC(C)C(C(=O)n1cc2c(ccc3nc(N)nc(N)c32)n1)C(C)C,58% (active)

row,Structure (SMILES),inhibition
1,Cc1cccc(Nc2nc3nonc3nc2Nc2cccc(Cl)c2Cl)c1C,88% (active)
2,COc1cccc(CCc2ccc(O)c3c2C[C@H]2C[C@H]4[C@H](N(C)C)C(=O)C(C(N)=O)=C(O)[C@@]4(O)C(=O)C2=C3O)c1,43%
3,CCOC(=O)c1ccc(NC(=O)N(Cc2ccc(-c3ccc(CN4CCNCC4)cc3)cc2)Cc2cccnc2)cc1,13%
4,COc1cc(NC(=O)/C=C/c2cc(F)cc(F)c2F)cc(OCCN2CCCCC2)c1,10%
5,CC(C)Cn1c(N)cc(=O)n(C)c1=O,3%
6,COc1ccc(-c2nc(NC(=O)Cc3ccc4c(c3)OCCO4)sc2C)cc1,0%
7,COc1ccc(-c2nc3c(NCc4ccccc4)nccc3[nH]2)c(OC)c1,16%
8,Cc1cccc(CN2CCC(C(=O)Nc3ccc(-c4nc5ccccc5[nH]4)cc3)CC2)n1,-9%
9,Cc1ccc(C2CCN(CCCCNC(=O)c3ccc(NC(=O)c4ccc(Cl)cc4)cc3)CC2)c(OCC(F)(F)F)c1,32%
10,CN(C)CC1CCCN1Cc1ccccc1-c1cnn(C)c(=O)c1Oc1ccccc1F (stereo not given),18%
11,CC(C)(C)OC(=O)NCC(=O)N(Cc1ccccc1)Cc1ccccc1,-10%
12,COc1cc(C(=O)N2CCOC(CCN3CCC[C@H]3C(=O)Nc3ccccc3)(c3ccc(Cl)c(Cl)c3)C2)cc(OC)c1OC (stereo not given in full),3%
13,O=C(/C=C/c1ccc(Cl)c(Cl)c1)NCCCCCCN1CCCN(C(=O)Nc2ccc(F)c(Cl)c2)CC1,30%
14,Cc1nc(NCc2ccccc2)cc(NCC(O)c2ccc(O)cc2)n1 (stereo not given),5%
15,Cc1nc(-c2ccc(-c3ccc(NC(=O)Nc4ccc(I)c(OCCN(C)C)c4)cc3)c(C)c2)no1,47%
16,Nc1nc(N)c2c(ccc3c2ccn3CCCC2CCCNC2)n1 (stereo not given),67% (active)
17,CCc1cn2c3c(cc(C(=O)N[C@@H](Cc4ccccc4)[C@H](O)CNC4CCOCC4)cc13)N(C)S(=O)(=O)C2,13%
18,CNC(=O)/C=C/c1cc(NC(=O)Nc2cc(C)nc3c(F)cccc23)ccc1OC,-3%
19,CC(C)Cn1cc(C2CCN(CCN3CCC(CNC(=O)c4ccc(NC(=O)c5cc(Cl)cc(Cl)c5)cc4)CC3)CC2)c2ccccc21,53% (active)
20,O=C(NCCCNc1ccnc2cc(Cl)ccc12)c1ccccc1F,18%
